This note sets out measurements from PubChem BioAssay (NCATS).

Each structure is given as a SMILES string. Inconclusive results are not listed. Values without a mark were called inactive. Calls of active or inactive are those of the source. Calls come from the whole dose curve; as a rule, active = well fitted curve in the direction sought with a large enough effect; inconclusive = small, poorly fitted or top-dose-only effect, or another doubt; inactive = no such curve, though single readings can be large; an effect the other way counts as inactive or inconclusive. Residues, ends and D or L forms follow the SMILES beside them. *: point of attachment. Cbz = O=C(OCc1ccccc1)*

The first experiment is described as follows: Cytometric Cell-Based qHTS for Inhibitors of the mTORC1 Signaling Pathway in MEF (Tsc2-/-, p53-/-) Cells (AID 2660).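 Note: Tsc2 and p53 null MEFs carrying empty vector with compound for 24 h; percent of cells above a phospho-rpS6 to PI ratio cutoff in each well; plate controls were DMSO for no effect and rapamycin for full effect.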 The conditions noted are these: mTORC1 pathway cytometry; series mostly up to 38.3 µM; activity change, negative = inhibition: at the top concentration. A digest of the protocol:
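Percent of cells positive for normalized phospho-S6 staining is reported, with the cutoff set from rapamycin (7.5 nM) versus DMSO wells. Tsc2-/-, p53-/- MEFs received compound for 24 hrs.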
Background: Quantitative high-throughput screening tests each substance at several concentrations.
On to `CC(C)[C@H](NC(=O)OCc1ccccc1)C(=O)N[C@H](C=O)Cc1ccccc1` (Cbz-Val-Phe-aldehyde), for which the “activity change, negative = inhibition” value was 3.29%.
Still for that read-out and setting: with `NC(=Nc1ccccc1)NC(=O)c1nc(Cl)c(N)nc1N` the figure was 1.71%; with `N[C@H](C(=O)O)[C@H](Cc1ccccc1)C(=O)O`, -1.93%; with `CC(=O)O[C@H]1Cc2ccccc2N(C(N)=O)c2ccccc21`, 1.46%.
Same read-out and setting: next, `NC[C@@H]1O[C@H](c2ccccc2)Cc2c1ccc(O)c2O`: -24.7%.
On the same count and under the same terms, with `Cc1ccc2c(c1)C(N1CCN(C)CC1)=Nc1cccnc1N2` the figure was -2.38%.
As to `NS(=O)(=O)c1cccc2c1c([N+](=O)[O-])cc1nc(O)c(O)nc12`, the “activity change, negative = inhibition” value was 2.47%.
On the same count and under the same terms, next, `Nc1nc2c(nc(Br)n2C2OC3COP(=O)(O)O[C@@H]3C2O)c(=O)[nH]1` (some centres undefined): -0.153%; `NCC(O)C1CCCCCCC1` (centres undefined): 6.83%.
Still for that read-out and setting: next, `CCN(c1nc(N)c(C(=O)N=C(N)N)nc1Cl)C(C)C`: -19.1%; `O=c1ccc2c(OCCCCc3ccccc3)c3ccoc3cc2o1`: -1.35%; `CC(C)NC[C@H](O)COc1cccc2ccccc12`: 0.0828%.
The same measure, in the same setting: next, `Cc1nc(N=Nc2cc(S(=O)(=O)O)c3cc([N+](=O)[O-])cc(S(=O)(=O)O)c3c2)c(COP(=O)(O)O)c(C=O)c1O`: 3.51%.
Regarding `CN1CC(O)C(O)C(O)C1CO` (centres undefined), the “activity change, negative = inhibition” value is -0.612%.
Consider `CCCCCCCCCCCCCCSCC(=O)O`, for which the “activity change, negative = inhibition” value is -9.94%.
Regarding `CCCCCCC/C=C\CCCCCCCCC(=O)O`, the “activity change, negative = inhibition” value was 7.18%.
Regarding `Cc1ccc([N+](=O)[O-])cc1S(=O)(=O)N(C)C`, the “activity change, negative = inhibition” value is -14.4%.
`C=C1C[C@@]23CC[C@H]4[C@@](C)(CCC[C@@]4(C)C(=O)O)[C@@H]2CC[C@]1(O)C3`: the “activity change, negative = inhibition” value is -2.58%.
The same measure, in the same setting: with `O=C(O)c1ccccc1Nc1cccc(OCc2ccc3ccccc3n2)c1` the figure was 0.762%; with `CCCCCCC(=O)OC1CC(C)(C)NC(C)(C)C1`, 3.15%; with `O=C(O)/C(=C/c1c(C(=O)O)[nH]c2cc(Cl)cc(Cl)c12)c1ccccc1`, 8.43%.

A further experiment in a line: High Content Imaging Cell-Based qHTS for Inhibitors of the mTORC1 Signaling Pathway in MEF (Tsc2-/-, p53-/-) Cells (AID 2666).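 Note: percent of cells scored positive for phospho-rpS6 Ser235/236 immunostaining by imaging.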 The conditions noted are these: series mostly up to 38.3 µM. A digest of the protocol:
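MEF Tsc2-/- p53-/- (empty vector), DMEM/10% FBS; cpd 24 h 37 °C; PFA fix, Alexa-488 p-rpS6 S235/236 Ab, Hoechst; imaged; rapamycin-defined inhibition; % positive cells/well.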
On to `N=C(N)c1ccc(OCCCCCOc2ccc(C(=N)N)cc2)cc1` (tested in a mixture with another compound), for which the outcome was inactive.
As for `CC(O)C(O)[C@H]1CNc2nc(N)[nH]c(=O)c2N1` (some centres undefined), the result was inactive.
Same read-out and setting: next, `N#C/C(=C\c1ccc(O)c(O)c1)C(=O)NCCCNC(=O)/C(C#N)=C/c1ccc(O)c(O)c1`: “inactive”; `Cc1nc2c(OCc3ccccc3)cccn2c1CC#N`: “inactive”.
Same read-out and setting: next, `O=C(O)C1=CCCN(CCON=C(c2ccccc2)c2ccccc2)C1`: “inactive”.
With `CC(=O)SC1CC2=CC(=O)CC[C@]2(C)C2CC[C@@]3(C)C(CC[C@@]34CCC(=O)O4)C12` (some centres undefined), the outcome was inactive.
Still for that read-out and setting: with `COc1ccc(CCn2nnnc2C2(c3ccc(C)cc3)CC2)cc1` the entry was “inactive”.
Regarding `CC(C)[C@@H]1CC[C@@H](C)C[C@@H]1P(=O)(c1ccccc1)c1ccccc1`, the compound was called inactive.
On the same count and under the same terms, next, `CCCCOc1cc(CC2CNC(=O)N2)ccc1OC` (centres undefined): “inactive”; `O=c1cc(O)cc(/C=C/c2ccc(O)c(O)c2)o1`: “inactive”; `Nc1ncnc2c1ncn2C1CCCO1` (centres undefined): “inactive”.
On the same count and under the same terms, next, `O=C(O)C1=CC(=C(c2ccc(O)c(C(=O)O)c2)c2ccc(O)c(C(=O)O)c2)C=CC1=O`: “inactive”; `CCCn1c(=O)c(C)cn2nc(N)nc12`: “inactive”.
Same read-out and setting: with `C=CC1(C)CC(=O)C2(O)C(C)(O1)C(OC(C)=O)C(O)C1C(C)(C)CCC(O)C12C` (centres undefined) the entry was “inactive”.
As to `O=c1[nH]c(=O)c2nc3ccccc3nc2[nH]1`, the compound was called inactive.
For `CC(C)C[C@H](NC(=O)C1OC1C(=O)O)C(=O)NCCCCN=C(N)N` (some centres undefined), the compound was classed as inactive.
Still for that read-out and setting: next, `O=C(O)CCC/C=C\C[C@@H]1[C@@H](/C=C/[C@H](O)C2Cc3ccccc3C2)[C@@H](F)C[C@@H]1O`: “inactive”; `CC(C)[C@H](NC(=O)OCc1ccccc1)C(=O)N[C@H](C=O)Cc1ccccc1` (Cbz-Val-Phe-aldehyde): “inactive”.
Still for that read-out and setting: next, `NC(=Nc1ccccc1)NC(=O)c1nc(Cl)c(N)nc1N`: “inactive”.
On the same count and under the same terms, next, `N[C@H](C(=O)O)[C@H](Cc1ccccc1)C(=O)O`: “inactive”; `CC(=O)O[C@H]1Cc2ccccc2N(C(N)=O)c2ccccc21`: “inactive”; `NC[C@@H]1O[C@H](c2ccccc2)Cc2c1ccc(O)c2O`: “inactive”.
On to `Cc1ccc2c(c1)C(N1CCN(C)CC1)=Nc1cccnc1N2`, for which the compound was called inactive.
The same measure, in the same setting: next, `NS(=O)(=O)c1cccc2c1c([N+](=O)[O-])cc1nc(O)c(O)nc12`: “inactive”; `Nc1nc2c(nc(Br)n2C2OC3COP(=O)(O)O[C@@H]3C2O)c(=O)[nH]1` (some centres undefined): “inactive”.
As to `NCC(O)C1CCCCCCC1` (centres undefined), the compound was classed as inactive.
Same read-out and setting: next, `CCN(c1nc(N)c(C(=O)N=C(N)N)nc1Cl)C(C)C`: “inactive”; `O=c1ccc2c(OCCCCc3ccccc3)c3ccoc3cc2o1`: “inactive”.
Same read-out and setting: with `CC(C)NC[C@H](O)COc1cccc2ccccc12` the entry was “inactive”; with `Cc1nc(N=Nc2cc(S(=O)(=O)O)c3cc([N+](=O)[O-])cc(S(=O)(=O)O)c3c2)c(COP(=O)(O)O)c(C=O)c1O`, “inactive”; with `CN1CC(O)C(O)C(O)C1CO` (centres undefined), “inactive”.
Same read-out and setting: next, `CCCCCCCCCCCCCCSCC(=O)O`: “inactive”; `CCCCCCC/C=C\CCCCCCCCC(=O)O`: “inactive”; `Cc1ccc([N+](=O)[O-])cc1S(=O)(=O)N(C)C`: “inactive”.
Consider `C=C1C[C@@]23CC[C@H]4[C@@](C)(CCC[C@@]4(C)C(=O)O)[C@@H]2CC[C@]1(O)C3`, for which the outcome was inactive.
Regarding `O=C(O)c1ccccc1Nc1cccc(OCc2ccc3ccccc3n2)c1`, the result was inactive.
The same measure, in the same setting: next, `CCCCCCC(=O)OC1CC(C)(C)NC(C)(C)C1`: “inactive”.
Same read-out and setting: next, `O=C(O)/C(=C/c1c(C(=O)O)[nH]c2cc(Cl)cc(Cl)c12)c1ccccc1`: “inactive”.
